Bioassay records deposited in PubChem by National Center for Advancing Translational Sciences (NCATS).
The list is not random: actives were taken first. Their share in the collection is about 21%.
Pf growth 96h – Primary qHTS for delayed death inhibitors of the malarial parasite plastid, 96 hour incubation. 320,000 compounds, 6.9% hits. Potency, µM (titrated, usually from 28.7 µM), usual class: inhibitors. P. falciparum luciferase reporter growth, 96 h
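Readout is luminescence from an integrated firefly luciferase in P. falciparum. Red cells, 2% hematocrit and 0.05% parasitemia final, were cultured with compound through two parasite generations (96 hours) at 37 C, 5% CO2.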
NS1 function inh – qHTS Assay for Inhibitors of Influenza NS1 Protein Function; 270,000 compounds, 0.4% hits; Potency, µM (highest dose often 46.1 µM); AID 2326, 2010; calls by dose curve; note: actives are rising curves; nearly all actives have a fitted effect of over 50% in size
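Growth recovery, yeast-based: influenza A NS1 expressed in S. cerevisiae causes slow growth, and suppressors are detected by OD600. The parent strain without NS1 is used as positive control.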
Cycloheximide cs – Cycloheximide Counterscreen for Small Molecule Inhibitors of Shiga Toxin. cell reporter, cycloheximide protein synthesis inhibition counterscreen. max response, %. 300,000 compounds, 12% hits; in the data active = max response mostly above about 13%, no sharp cut-off; inactive = mostly below about 14%; note: read at 38.3 µM for the half of the compounds with a filed dose
Pf growth 48h – Primary qHTS for delayed death inhibitors of the malarial parasite plastid, 48 hour incubation. 310,000 compounds, 5.9% hits. Potency, µM (highest dose often 28.7 µM), actives largely listed as inhibitors. AID 504832, 2011. P. falciparum luciferase growth in erythrocytes, 48 h
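Parasite viability was followed by luminescence of a genomically integrated firefly luciferase. Cultures held 0.1% parasitemia at 2% hematocrit (final), incubated under 5% CO2 at 37 C.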
Shiga toxin inh – A qHTS for Small Molecule Inhibitors of Shiga Toxin. AID 2315, 2010. Vero cells, Shiga toxin protein synthesis inhibition reporter. 290,000 compounds, 9.2% hits. inhibition, % at 38.7 µM; in the data active = inhibition mostly above about 28%, no sharp cut-off; inactive = mostly below about 43%
Sm TGR block – qHTS Assay for the Inhibitors of Schistosoma Mansoni Peroxiredoxins; purified TGR, DTNB reduction, TNB absorbance 405 nm; Schistosoma mansoni thioredoxin glutathione reductase (TGR), Q962Y6; AID 485364, 2010; 360,000 compounds, 3% hits; Potency, µM (series often up to 114 µM), hits mostly inhibitors; note: nearly all actives have a fitted effect of over 60% in size
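Kinetic colorimetric format: TGR-catalysed, NADPH-driven DTNB reduction monitored via TNB absorbance. Enzyme dispensed at 20 nM; compound exposure 15 min at room temperature before reaction start.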
Numbers stand for hits; 0 = inactive; ? = inconclusive; - = not tested or not shown; [ ] = remark or other dose. Unless noted, calls come from the whole dose curve; as a rule, active = well fitted curve in the direction sought with a large enough effect; inconclusive = small, poorly fitted or top-dose-only effect, or another doubt; inactive = no such curve, though single readings can be large; an effect the other way counts as inactive or inconclusive.

SMILES	Pf growth 96h	NS1 function inh	Cycloheximide cs	Pf growth 48h	Shiga toxin inh	Sm TGR block
O=C(c1ccc(-c2ccccc2)c(F)c1)C1CCCN(C(=O)c2cncs2)C1 (stereo not given)	13µM	0	0	?	0	0
COc1ccc(Cl)cc1NC(=O)CN(C)C(=O)c1cc2c(s1)CCCC2	5.22µM	-	-	9.28µM	-	0
CCCc1cc2c(cc1NC(=O)c1ccc(C(C)(C)C)cc1)OCO2	0	0	22	?	29	0
COc1ccc(OC)c(S(=O)(=O)NCC(c2ccco2)N2CCc3ccccc3C2)c1 (stereo not given)	?	-	-	?	-	0
CN(C(=O)c1cc(-c2ccccc2)on1)C1CCCCC1	0	0	37	0	73	0
Cc1ccc(NC(=O)COc2ccccc2)cc1S(=O)(=O)N1CCCCCC1	?	-	-	?	-	0
CCOc1cc(C2C(C#N)=C(N)Oc3n[nH]c(CC)c32)ccc1OCCN1CCOCC1 (stereo not given)	9.28µM	0	0	?	0	0
Cc1cc(Cl)c(S(=O)(=O)N/N=C/c2ccc3c(c2)OCO3)c(Cl)c1	0	0	40.6	0	53.5	0
COC(=O)C(C(=O)OC)C(CC(=O)c1ccc(C)cc1)c1cc(OC)c(OC)c(OC)c1 (stereo not given)	?	0	0	0	0	0
CC1CN(C(=O)CCC(=O)NCc2cccs2)c2ccccc2O1 (stereo not given)	-	-	-	-	-	0
C=CCn1c(C)cc(/C([O-])=C(/C(=S)Nc2ccc(OC(F)F)cc2)[n+]2ccc(N(C)C)cc2)c1C	3.7µM	0	0	?	0	0
CC(C)Cn1c(SCC(=O)NCc2ccc(Cl)cc2)nnc1-c1cccc(S(=O)(=O)N2CCOCC2)c1	9.3µM	0	0	?	0	0
Cc1cccc(N2CCN(C(=O)C3CCN(S(=O)(=O)Cc4ccccc4)CC3)CC2)c1C	-	-	-	-	-	0
Cc1nc2c(cc1NC(=O)c1ccccc1)nc(C)n2Cc1ccccc1	12µM	0	0	0	0	0
NC(=O)C1CCN(C(=O)/C=C/c2ccco2)CC1	0	0	0	0	0	7.9µM
Cc1ccc(C(=O)OCc2c(C)noc2C)cc1NC(=O)c1ccco1	10µM	0	0	0	0	0
O=C(Cc1ccc(Cl)cc1)Nc1ccc(Cl)cn1	0	0	44	0	67	0
Cc1ccc(S(=O)(=O)c2nc(-c3ccc(Cl)cc3)oc2N2CCCCCC2)cc1	-	-	-	-	-	40µM
COc1cccc(C2=CC(=O)C[C@H](c3ccc(F)cc3)C2)c1	?	-	-	2.3µM	-	0
CC(C)(C(=O)c1cccnc1)c1cccnc1	0	-	-	0	-	-
O=c1c2cccnc2n(Cc2ccccc2F)c(=O)n1Cc1ccc(F)cc1	-	-	-	-	-	0
COc1ccc(S(=O)(=O)N(C)CC(=O)Nc2ccc3c(c2)OCO3)cc1	-	0	0	0	0	0
O=C(COc1ccccc1)Nc1ncn[nH]1	0	0	21.4	0	45.7	0
Nc1nnc(-c2ccc(Cl)cc2)s1	-	0	0	0	0	0
COc1cc(/C=C2/SC(=S)N(Cc3ccccc3)C2=O)ccc1OCC(=O)O	0	?	0	0	-	0
SMILES	Pf growth 96h	NS1 function inh	Cycloheximide cs	Pf growth 48h	Shiga toxin inh	Sm TGR block
O=C(CCS(=O)(=O)Cc1ccc(Cl)cc1)NCCCN1CCOCC1	-	0	0	0	0	0
CN(C)CCCN(C(=O)c1sc2ccccc2c1Cl)c1nc2ccc(F)cc2s1	0	0	37	0	79	0
CCCc1nn(C)c(C(=O)Nc2ccc(C(C)(C)C)cc2)c1Cl	?	0	0	0	0	0
Cc1c(O)c(CN2CCCCC2)cc2c3c(c(=O)oc12)CCC3	9.3µM	0	0	10µM	0	0
Cc1ccc(NC(=O)COc2ccc(N(C)S(=O)(=O)c3ccc(F)cc3)cc2)cc1	10µM	-	-	?	-	0
O=C(Cc1ccc(Cl)cc1Cl)OCC(=O)N1CCCCC1	0	0	22	0	0	0
CCN(CC)S(=O)(=O)c1ccc(N2CCOCC2)c(NS(=O)(=O)c2ccc(C(C)C)cc2)c1	1.5µM	0	0	2.9µM	0	0
NC(=O)C1CCN(C2CC(=O)N(c3cccc(F)c3)C2=O)CC1 (stereo not given)	-	0	0	0	0	35µM
CSc1cccc(CN2CCN(Cc3ccc(F)c(F)c3)C(CCO)C2)c1 (stereo not given)	?	0	0	?	0	0
CCOC(=O)/C(C#N)=C/c1c[nH]c2ccccc12	0	0	28	0	81	0
CCn1ccnc1CN1CCc2c([nH]c3ccccc23)C1C(C)(C)C (stereo not given)	0	0	0	4.7µM	0	0
CCN(CC(=O)NCc1cccs1)S(=O)(=O)c1ccccc1Cl	0	-	-	0	-	0
CC1=CC2=NC(=O)/C(=C\c3ccc(-c4ccc(Cl)cc4)o3)C(=N)N2O1	?	0	18	0	0	0
C=CCc1cc(Cl)ccc1OCCNCCCOC	13.1µM	0	0	0	0	0
Cc1occc1C(=O)O/N=C(\N)c1ccccc1	12µM	0	51	0	72	0
CCn1c(CNC(=O)c2ccccc2F)nnc1SCC(=O)Nc1nncs1	0	0	0	0	0	0
Cc1ccc(N2CCN(C(=O)NCc3noc4ccc(C)cc34)CC2)c(C)c1	-	-	-	-	-	0
Cc1cccc(-c2nnc(N)s2)c1	0	0	0	0	0	0
O=C(NCCO)C(=O)c1c(-c2ccccc2)cc2ccccn12	0	-	0	0	0	0
Cc1ccc(S(=O)(=O)N2CCCCC2)cc1NC(=O)CSc1nccn1C	0	-	0	0	0	0
Cc1cc(C(=O)N(C)C2CCCCC2)no1	0	0	0	0	0	0
COc1cccc(C(=O)NCC(c2ccc3c(c2)OCO3)N2CCN(c3ccc(F)cc3)CC2)c1 (stereo not given)	?	-	-	?	-	0
Cc1cccc(C(=O)NNC(=O)c2ccco2)c1	0	0	0	0	0	0
CCOc1ccc2nc(N3CCCC(C(=O)NCCCN4CCOCC4)C3)sc2c1 (stereo not given)	?	0	27.7	0	58.1	0
COc1ccc(-n2cnnc2SCC(=O)Nc2cc(S(=O)(=O)N3CCCCC3)ccc2C)cc1	?	0	0	0	0	0
COc1cc(/C=C/C(=O)NCc2nc3ccccc3[nH]2)cc(OC)c1OC	?	0	0	?	0	0
Nc1ccc(C(=O)O)cc1[N+](=O)[O-]	0	-	0	0	0	0
COc1cccc(N(C(=O)c2ccco2)c2nc(-c3sc(NC(=O)c4ccco4)nc3C)cs2)c1	?	0	0	?	0	0
CCn1c(SCc2ccc(OC)c(F)c2)nc2ccccc2c1=O	0	0	0	?	0	0
